DAX1 inh-1: DAX1 (NR0B1) inhibitors, primary screen, cell-based, HEK293, Gal4-DAX1, luciferase luminescence; Nuclear receptor subfamily 0 group B member 1 (Homo sapiens), P51843; HEK293 Gal4-DAX1 luciferase reporter; inhibition, % at 6.75 µM; actives 0.99% (n = 340,000);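 active = inhibition above the mean over all tested compounds plus 3 SD, cut at about 4.2% in these data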;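 note: 0% = DAX1-transfected cells with DMSO and 100% = empty-vector control cells with DMSO; inhibition shows as a rise in luminescence from relieved DAX1 repression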
Target sequence (P51843 207-470 limits assumed): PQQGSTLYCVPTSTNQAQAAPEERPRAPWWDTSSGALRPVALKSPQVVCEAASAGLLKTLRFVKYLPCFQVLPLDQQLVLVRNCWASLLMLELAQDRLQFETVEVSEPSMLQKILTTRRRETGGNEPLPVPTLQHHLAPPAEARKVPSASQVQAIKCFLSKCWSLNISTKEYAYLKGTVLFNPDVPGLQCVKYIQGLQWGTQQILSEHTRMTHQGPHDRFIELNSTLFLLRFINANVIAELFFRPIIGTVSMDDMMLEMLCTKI
hcDAF-12 act: H. contortus DAF-12 nuclear receptor activators, primary screen, cell-based, luminescence, HEK293, lit1-tk-luc reporter; HEK293 hcDAF-12 lit1-tk-luc reporter; 0% DMSO, 100% Δ7-dafachronic acid; activation, % at 6.8 µM; actives 1.4% (n = 370,000);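 active = activation above the mean of all tested compounds plus 3 SD, cut at about 5.5% in these data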;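 note: 100% = response to 3 µM Δ7-dafachronic acid high control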
DAX1 inh-2: DAX1 (NR0B1) inhibitors on StAR promoter, primary screen, cell-based, luminescence, SF-1 (NR5A1), full-length DAX-1 | HEK293T StAR-luciferase reporter, SF-1/DAX-1 repression relief | inhibition, % at 6.8 µM | AID 652010, 2013 | actives 1.1% (n = 370,000);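 active = inhibition above the mean over all tested compounds plus 3 SD, cut at about 3.6% in these data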;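 note: 0% = DAX-1 cells with DMSO and 100% = cells lacking DAX-1 with DMSO; higher inhibition means more luminescence from relief of DAX-1 repression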
hgDAF12 agonist: H. glycines DAF-12 receptor agonists, primary screen, cell-based, luminescence, HEK293, GAL4 fusion, UAS-luciferase | Nuclear hormone receptor DAF-12 (Heterodera glycines), GAL4 fusion | HEK293 GAL4-hgDAF12 UAS-luciferase reporter, agonist luminescence; normalized to butyrate control | activation, % at 6.8 µM | actives 1.8% (n = 370,000) | AID 687014, 2013;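 active = activation above a cutoff set at the mean of all screened compounds plus 3 SD, cut at about 10% in these data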;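 note: 0% = DMSO wells and 100% = sodium butyrate wells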
ssDAF-12 act: S. stercoralis DAF-12 nuclear receptor activators, primary screen, cell-based, luminescence, HEK293, GRIP1 co-expression, lit1-tk-luc | Nuclear hormone receptor DAF-12 (Strongyloides stercoralis) | HEK293 ssDAF-12/GRIP1 lit1-tk-luc reporter; % of 3 µM dafachronic acid response | activation, % at 6.8 µM | actives 1% (n = 370,000) | AID 652126, 2013;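 active = activation above the mean over all tested compounds plus 3 SD, cut at about 0.9% in these data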;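 note: 0% = DMSO-only wells and 100% = 3 µM delta7-dafachronic acid wells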
DAX1 inh confirm: DAX1 (NR0B1) inhibitors relieving SF-1 repression, confirmation, cell-based, luminescence, HEK293T, full-length DAX-1, SF-1 activated StAR promoter. shares compounds with DAX1 inh-2. HEK293T StAR-promoter luciferase reporter, SF-1/DAX-1 repression. inhibition, % at 6.8 µM. actives 87% (n = 2,400). AID 652134, 2013;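 active = inhibition above the average of every tested compound plus 3 SD, cut at about 3.8% in these data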;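 note: 0% = DAX-1 cells with DMSO and 100% = no DAX-1 control cells with DMSO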
SF1 mutant ctr: StAR reporter signal changes without DAX1, counter-screen for DAX1 inhibitor project, cell-based, luminescence, AF-2 mutant SF-1, transactivation. shares compounds with DAX1 inh-2. HEK293 StAR-luciferase, SF-1 AF2 mutant. inhibition, % at 6.8 µM. actives 78% (n = 2,400). AID 652136, 2013;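 active = inhibition above the mean of all tested compounds plus 3 SD, cut at about 3% in these data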;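 note: 0% = DAX-1 transfected cells with DMSO and 100% = cells without DAX-1 with DMSO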
hgDAF12 ag: H. glycines DAF-12 receptor agonists, confirmation, cell-based, luminescence, HEK293, GAL4-LBD fusion; activation, % at 6.8 µM; HEK293 GAL4-hgDAF12 luciferase reporter, agonist mode; percent of butyrate response; shares compounds with hgDAF12 agonist; actives 80% (n = 3,300); AID 743050, 2013;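 active = mean activation over triplicate wells above the hit cutoff derived from the earlier primary screen, cut at about 11% in these data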;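 note: 0% = DMSO low control and 100% = 2 mM sodium butyrate high control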
LXR ag 2: LXR agonists, Gal4 luciferase reporter, confirmation, counter-screen for hgDAF-12 agonist project, cell-based, luminescence, HEK293, H. glycines campaign. shares compounds with hgDAF12 agonist. 24 h. activation, % at 6.8 µM. 3,300 tested, under 10 active. AID 743051, 2013;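 active = mean activation of the triplicate above a set limit carried over from the primary screen, none filed active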
* = called active by the depositor; . = no result given. Shown are actives, neighbours in structure and some others; about 4.1% of the full set was active somewhere.

SMILES	DAX1 inh-1	hcDAF-12 act	DAX1 inh-2	hgDAF12 agonist	ssDAF-12 act	DAX1 inh confirm	SF1 mutant ctr	hgDAF12 ag	LXR ag 2
C=CCOc1ccc(C2/C(=C(\O)c3ccc4c(c3)CC(C)O4)C(=O)C(=O)N2CCN2CCOCC2)cc1OCC (stereo unspecified)	1	-2	0	-2	-1	.	.	.	.
COc1cccc(C(=O)NCCCn2ccnc2)c1	0	1	0	0	-2	.	.	.	.
COc1cccc(NC(=O)CN(C)C(=O)/C=C/c2ccc3ccccc3n2)c1	-1	3	0	2	0	.	.	.	.
COc1ccc(-c2nc(-c3ccc(Br)o3)no2)cc1	3	4	7.3*	17*	1.3*	14*	3.5*	16*	1
Cc1ccc(-c2cnc3cc(C)nn3c2)cc1	-1	5.9*	9.7*	18*	0	11*	5.2*	12*	1
COc1ccc2nc(N3CCOCC3)cc(C)c2c1	2	4	5.8*	17*	0	12*	6.3*	14*	1
Cc1ccc(C=Cc2ccccn2)cc1	4.5*	3	7.5*	13*	0	12*	4.9*	20*	1
O=C(NCCSc1ccccn1)c1ccc(Cl)cc1Cl	1	4	7.3*	15*	0	11*	6.6*	18*	1
COC(=O)c1c(-c2ccc(OC)cc2)c2c(c3c4cc(OC)ccc4n(C(=O)c4ccccc4)c13)C(=O)N(C)C2	.	-1	-2	-1	-1	.	.	.	.
O=C(NNC(=S)Nc1ccccc1Cl)c1ccccc1	3	3	15*	14*	1	12*	8.2*	18*	1
Cc1cccc(-n2c(SCC(=O)c3c(N)n(C4CC4)c(=O)[nH]c3=O)nnc2N2CCOCC2)c1	1	1	1	0	-1	.	.	.	.
COc1ccccc1C(=O)Nc1ccc(Br)c2cccnc12	0	-2	0	2	-1	.	.	.	.
Cc1nc(OCC(C)C)c2sc3nc4c(cc3c2n1)COC(C)(C)C4	.	1	1	5	-1	.	.	.	.
Clc1cccc(Cl)c1/C=N\Nc1nccs1	1	1	0	2	0	.	.	.	.
COc1ccc2cc(-c3cc(C(=O)OCC(=O)Nc4c(C)n(C)n(-c5ccccc5)c4=O)c4ccccc4n3)ccc2c1	-2	2	4.8*	15*	0	11*	6.4*	12*	1
CN(C)c1ccc(/C=C/c2nc3ccccc3s2)cc1	-3	-4	-2	-10	-3	.	.	.	.
CSCCC(=O)NC1CCCN(CCc2ccccc2)C1 (stereo unspecified)	-2	0	0	-1	-1	.	.	.	.
Cc1csc(NC(=O)COc2ccc3c(c2)CCC3)n1	2	4	4.7*	14*	0	9.6*	8.5*	17*	1
O=C(CC1SC(N2CCCC2)=NC1=O)Nc1ccc(C(=O)Nc2ncccc2O)cc1 (stereo unspecified)	3	3	25*	38*	1	40*	22*	43*	0
COc1cc(NC(=O)C2(C)CCCN2C(=O)C(C)C)cc(OC)c1OC (stereo unspecified)	.	-2	-2	0	0	.	.	.	.
CC(C)n1c(=O)c2ccccc2n1Cc1cn(C2CCCC2)nn1	.	0	0	-1	0	.	.	.	.
O=C(Cn1nnc2ccccc21)c1ccc(Br)cc1	1	0	1	1	-2	.	.	.	.
C/C(N)=C(/C#N)C(=O)COC(=O)COc1ccc(Cl)cc1C	1	0	0	1	-1	.	.	.	.
O=C(Nc1ccccc1)C1CC(=O)N(Cc2ccccc2)C1 (stereo unspecified)	1	0	0	-1	0	.	.	.	.
COc1ccc(C(=O)Nc2cccc(OC)c2)cc1	1	4	5.4*	16*	1.0*	14*	0	16*	1
C[C@@H]1CN(c2ccc(N3CCNC[C@H]3C)cc2C#N)CCN1Cc1ccccc1	.	-4	-2	-7	-1	.	.	.	.
CN(C)c1ccc(/C=N\NC(=O)c2csnn2)cc1	0	6.5*	5.0*	17*	1.3*	12*	6.1*	19*	1
O=C(NN=C1C2CC3CC(C2)CC1C3)c1cccs1	3	5	7.4*	14*	0	3	1	1	0

High-throughput results as filed in PubChem BioAssay.
